# In PubChem BioAssay (NCATS):
# A number with no mark means an inactive call. Inconclusive results are not listed. Where a call stands in place of a potency, no number is given. Active and inactive are the calls of the source. Unless noted, calls follow the shape of the dose curve; as a rule, active = well fitted curve in the direction sought with a large enough effect; inconclusive = small, poorly fitted or top-dose-only effect, or another doubt; inactive = no such curve, though single readings can be large; an effect the other way counts as inactive or inconclusive.
# Assays:
# [1] = qHTS for Inhibitors of Plasmodium falciparum (DD2) proliferation (AID 504314);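 also: parasite DNA measured by SYBR Green fluorescence after red cell lysis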
# Summary of the method: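 Infected RBCs, 0.3% parasitemia, 2.5% Hct; compound 72 h, 37C/5% CO2; lyse + SYBR Green I, RT overnight, dark; read ex485/em535; normalize to DMSO and artemisinin 0.29 uM.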
# [2] = Confirmation and Secondary Assay for Modulators of Hemoglobin Beta Chain Splicing at IVS2 654 locus (AID 910);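 also: per-well total GFP intensity by laser scanning cytometry after 2-day treatment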
# Summary of the method: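 HeLa cells stably carrying EGFP interrupted by mutant beta-globin IVS2-654 intron (CMV-driven) were treated with compound for 2 days at 37C; corrected splicing was scored as total peak GFP intensity per well (488 nm excitation, 500-520 nm emission).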
# [3] = Confirmation and Secondary Assay for Modulators of Hemoglobin Beta Chain Splicing at IVS2 705 locus (AID 930);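 also: HeLa cells stably expressing the EGFP-705 splicing reporter; GFP fluorescence per well restored by corrected splicing of the IVS2-705 intron in EGFP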
# Summary of the method: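 Assay measures total GFP intensity per well in HeLa EGFP-705 cells after 2 days with compound; mis-splicing normally truncates EGFP, so fluorescence indicates corrected splicing.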
# DFO2036 = test: qHTS profiling for inhibitors of Plasmodium falciparum proliferation (AID 504749); also: nearly all actives have a fitted effect of over 60% in size; also: potency is read from the fitted curve at half-maximal effect; details: P. falciparum in erythrocytes, SYBR Green DNA, 72 h; series mostly up to 28.7 µM
# Summary of the method: (§1)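 Parasite proliferation within erythrocytes, 72 h exposure. Endpoint: SYBR Green I fluorescence after overnight lysis at room temperature. Controls: 0.29 uM artemisinin, DMSO.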
# [4] = S16 Schwann cell PMP22 intronic element firefly luciferase assay (AID 624032); also: nearly all actives have a fitted effect of over 30% in size; also: potency is read from the fitted curve at half-maximal effect
# Summary of the method: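 Rat S16 Schwann cells stably carrying a PMP22 intronic element-driven Fluc reporter were seeded overnight, then exposed to compounds for 24 h at 37 °C. Luminescence was normalized to PTC124 (positive control) and DMSO (0% activity).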
# DIV14 = test: qHTS profiling for inhibitors of Plasmodium falciparum proliferation (AID 504749); also: nearly all actives have a fitted effect of over 60% in size; also: potency is read from the fitted curve at half-maximal effect; details: P. falciparum in erythrocytes, SYBR Green DNA, 72 h; series mostly up to 28.7 µM
# Summary of the method: as §1
# ICS = test: as above; details: P. falciparum in erythrocytes, SYBR Green DNA, 72 h; series mostly up to 28.7 µM
# Summary of the method: as §1
# W2 = test: as above; details: P. falciparum in erythrocytes, SYBR Green DNA, 72 h; series mostly up to 28.7 µM
# Summary of the method: as §1
# [5] = target: Ubiquitin carboxyl-terminal hydrolase 1 (Homo sapiens) (UniProt O94782); test: Inhibitors of USP1/UAF1: Pilot qHTS (AID 504865);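 also: rhodamine fluorescence freed from ubiquitin-rhodamine substrate followed over time; top concentration of the series differs between compounds; nearly all actives have a fitted effect of over 35% in size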
# Summary of the method: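 Enzyme-free wells gave the negative control, while test wells held 1nM USP1/UAF1 preincubated with compound for 15 min at room temperature. Ub-Rho at 150nM final started the reaction, and fluorescence at 480/540 nm was recorded kinetically.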
# [6] = target: Mitogen-activated protein kinase 10 (Mus musculus) (UniProt Q61831); test: JNK3 AlphaScreen Assay (AID 530; active = well fitted curve in either direction with a large enough effect, not every such curve was filed as active;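 also: kinase came from lysate of stimulated human HepG2 cells; signal reports phosphorylation of biotinylated GST-cJun 1-79 at Ser73 with 10 µM ATP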)
# Summary of the method: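 Inhibitors reduce antibody binding to phosphorylated biotin-cJun, lowering AlphaScreen luminescence. Lysates from HepG2 cells pre-activated by IL-1beta plus TNF-alpha supplied JNK3; compounds were titrated.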
# [7] = target: DNA dC->dU-editing enzyme APOBEC-3G (Homo sapiens) (UniProt Q9HC16); test: qHTS for inhibitors of Vif-A3G interactions: Validation (AID 588379)
# Summary of the method: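 HeLa cells stably expressing Vif and A3G-eYFP, 700 cells/well, incubated overnight at 37 deg C, then exposed to compound overnight at 37 deg C. Inhibition of Vif-mediated degradation read as increased yellow fluorescence (Ex 488/Em 500-530) by laser-scanning cytometry.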
# [8] = target: Cytochrome P450 3A4 (Homo sapiens) (UniProt P08684); test: qHTS Assay for Inhibitors and Substrates of Cytochrome P450 3A4 (AID 884); also: nearly all actives have a fitted effect of over 50% in size
# Summary of the method: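 20 nM human CYP3A4 with 25 uM Luciferin-PPXE (at KM) in 200 mM KPO4, preincubated 10 min with compound; NADPH regeneration started a 60 min RT reaction. Luciferin detected by luminescence, normalized to 57 uM ketoconazole as full inhibition.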
# [9] = qHTS for Inhibitors of Plasmodium falciparum (GB4) proliferation (AID 504315); also: nearly all actives have a fitted effect of over 50% in size
# Summary of the method: (§2)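 Erythrocytes infected with P. falciparum line (0.3% parasitemia, 2.5% hematocrit final) incubated with compounds 72 h at 37 °C, 5% CO2; SYBR Green lysis buffer added, fluorescence read next day. Normalized to 0.29 uM artemisinin and DMSO.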
# [10] = qHTS for Inhibitors of Plasmodium falciparum (7G8) proliferation (AID 504316); also: nearly all actives have a fitted effect of over 65% in size
# Summary of the method: as §2
# [11] = qHTS for Inhibitors of Plasmodium falciparum (HB3) proliferation (AID 504318); also: nearly all actives have a fitted effect of over 60% in size
# Summary of the method: as §2
# [12] = qHTS for Inhibitors of Plasmodium falciparum (CP250) proliferation (AID 504320)
# Summary of the method: as §2
# Sequence of Ubiquitin carboxyl-terminal hydrolase 1 (Homo sapiens) (O94782 whole entry, looked up): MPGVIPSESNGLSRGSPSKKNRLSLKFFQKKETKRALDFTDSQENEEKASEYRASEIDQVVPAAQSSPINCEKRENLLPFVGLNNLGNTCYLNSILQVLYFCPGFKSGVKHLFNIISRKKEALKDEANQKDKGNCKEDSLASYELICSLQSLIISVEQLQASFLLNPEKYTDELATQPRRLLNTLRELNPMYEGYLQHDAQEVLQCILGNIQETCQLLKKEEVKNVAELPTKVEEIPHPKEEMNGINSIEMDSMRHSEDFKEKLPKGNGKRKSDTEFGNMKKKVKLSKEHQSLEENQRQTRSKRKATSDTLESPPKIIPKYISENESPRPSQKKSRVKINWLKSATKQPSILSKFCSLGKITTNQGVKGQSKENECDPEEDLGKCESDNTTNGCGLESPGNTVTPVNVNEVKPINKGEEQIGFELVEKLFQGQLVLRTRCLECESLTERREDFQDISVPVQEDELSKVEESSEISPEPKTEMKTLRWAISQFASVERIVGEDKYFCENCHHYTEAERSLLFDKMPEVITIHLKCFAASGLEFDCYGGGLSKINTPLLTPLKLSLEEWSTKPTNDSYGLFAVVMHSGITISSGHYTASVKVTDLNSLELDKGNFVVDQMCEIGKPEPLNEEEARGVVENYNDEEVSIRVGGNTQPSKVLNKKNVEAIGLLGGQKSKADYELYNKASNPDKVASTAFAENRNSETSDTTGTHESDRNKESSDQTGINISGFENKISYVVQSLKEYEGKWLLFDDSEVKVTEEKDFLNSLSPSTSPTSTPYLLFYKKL
# Sequence of Cytochrome P450 3A4 (Homo sapiens) (P08684 whole entry, looked up): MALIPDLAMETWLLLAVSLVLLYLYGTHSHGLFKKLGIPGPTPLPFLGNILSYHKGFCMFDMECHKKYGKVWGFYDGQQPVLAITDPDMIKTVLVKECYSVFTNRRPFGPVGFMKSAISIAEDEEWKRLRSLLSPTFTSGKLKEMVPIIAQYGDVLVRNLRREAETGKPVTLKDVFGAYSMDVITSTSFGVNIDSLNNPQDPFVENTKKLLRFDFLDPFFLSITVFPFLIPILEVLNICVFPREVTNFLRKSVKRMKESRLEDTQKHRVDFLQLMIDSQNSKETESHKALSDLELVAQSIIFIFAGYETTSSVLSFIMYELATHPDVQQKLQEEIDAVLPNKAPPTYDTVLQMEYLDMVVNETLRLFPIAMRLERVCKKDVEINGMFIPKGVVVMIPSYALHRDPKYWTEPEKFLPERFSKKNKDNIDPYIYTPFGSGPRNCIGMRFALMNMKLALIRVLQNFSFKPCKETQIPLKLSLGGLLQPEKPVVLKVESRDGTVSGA
# Sequence of DNA dC->dU-editing enzyme APOBEC-3G (Homo sapiens) (Q9HC16 whole entry, looked up): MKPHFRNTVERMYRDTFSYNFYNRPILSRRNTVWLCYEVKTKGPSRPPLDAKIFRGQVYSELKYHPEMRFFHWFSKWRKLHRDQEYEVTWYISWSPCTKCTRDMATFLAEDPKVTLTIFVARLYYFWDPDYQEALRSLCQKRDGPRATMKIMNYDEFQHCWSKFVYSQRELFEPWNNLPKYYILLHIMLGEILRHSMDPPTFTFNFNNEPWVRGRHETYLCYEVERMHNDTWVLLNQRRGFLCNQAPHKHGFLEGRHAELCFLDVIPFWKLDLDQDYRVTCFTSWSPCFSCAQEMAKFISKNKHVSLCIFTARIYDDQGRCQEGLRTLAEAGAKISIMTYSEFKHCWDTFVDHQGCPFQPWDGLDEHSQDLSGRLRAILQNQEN
smiles,measurement,setting,value
COC(=O)C1=C(C(=O)OC)[C@@H]2Nc3ccccc3[C@@]23C[C@@H](C(=O)OC)N(C(=O)CC(C)C)C3=N1,Potency,[1],inactive
CCCCC(=O)OC1CCC2C3CCc4cc(O)ccc4C3CC[C@]12C (some centres undefined),Potency,[2],inactive
same,Potency,[3],inactive
same,Potency,DFO2036,inactive
Cc1ccc(S(=O)(=O)N2CCc3nc(COc4ccccc4)c4c(c3C2)CO[C@@H](C)C4)cc1,Potency,[1],inactive
C=C1CCC(O)C/C1=C/C=C1\CCC[C@]2(C)[C@@H]([C@H](C)/C=C/[C@H](C)C(C)C)CC[C@@H]12 (some centres undefined),Potency,[4],36.1 µM (active)
same,Potency,DIV14,inactive
C[C@@H]1CC2[C@@H]3C[C@H](F)C4=CC(=O)C(Cl)=C[C@]4(C)[C@@]3(F)[C@H](O)C[C@]2(C)[C@@]1(O)C(=O)CO (some centres undefined),Potency,[4],inactive
C=CCN1c2ccccc2[C@]23C[C@@H](C(=O)OC)N(S(=O)(=O)c4ccc(C(F)(F)F)cc4)C2=NC(C(=O)OC)=C(C(=O)OC)[C@H]13,Potency,[1],inactive
Cc1cncc(C(=O)O)[n+]1[O-],Potency,[4],inactive
same,Potency,DIV14,inactive
same,Potency,ICS,inactive
same,Potency,W2,inactive
O=C(NC(CO)C(O)c1ccc([N+](=O)[O-])cc1)C(Cl)Cl (centres undefined),Potency,[2],inactive
same,Potency,[3],inactive
same,Potency,[5],inactive
same,Potency,[4],inactive
C[C@H]1Cc2c(COc3ccccc3)nc3c(c2CO1)CN(C(=O)c1ccco1)CC3,Potency,[1],inactive
O=C1Oc2ccccc2C(=O)C1C(CC(O)c1ccc(-c2ccc(Br)cc2)cc1)c1ccccc1 (centres undefined),Potency,[4],36.1 µM (active)
C[C@H](CN1c2ccccc2Sc2cccnc21)N(C)C,Potency,[5],inactive
same,Potency,[4],inactive
same,Potency,DFO2036,11.2 µM (active)
same,Potency,DIV14,4.78 µM (active)
same,Potency,W2,1.69 µM (active)
Cc1cc(O)c2c(c1)OC1(C)CCC3C(C)(C)CCCC34COC2C14 (centres undefined),Potency,[4],28.7 µM (active)
same,Potency,DIV14,8.49 µM (active)
same,Potency,ICS,6.31 µM (active)
same,Potency,W2,8.49 µM (active)
CCOc1ccccc1O[C@@H](c1ccccc1)[C@@H]1CNCCO1,Potency,[6],inactive
same,Potency,[5],inactive
same,outcome,[7],inactive
same,Potency,[4],inactive
same,Potency,DFO2036,inactive
same,Potency,DIV14,1.69 µM (active)
same,Potency,ICS,5.01 µM (active)
same,Potency,W2,2.69 µM (active)
CN(C)CC[C@@](O)(c1ccccc1)c1ccccc1Cl,Potency,[5],inactive
same,Potency,[4],inactive
same,Potency,DFO2036,8.91 µM (active)
same,Potency,DIV14,6.75 µM (active)
same,Potency,ICS,4.47 µM (active)
same,Potency,W2,1.2 µM (active)
CC(C)CCCC(C)C1CC(=O)C2=C3CCC4CC(O)CCC4(C)C3CCC21C (centres undefined),Potency,DFO2036,inactive
same,Potency,DIV14,inactive
same,Potency,W2,7.57 µM (active)
CCC1OC(=O)C[C@H](O)C(C)[C@@H](O[C@@H]2OC(C)C(O)C(N(C)C)C2O)C(CCN2CC(C)CC(C)C2)CC(C)C(=O)/C=C/C(C)=C\[C@@H]1COC1OC(C)C(O)C(OC)C1OC (some centres undefined),Potency,[8],inactive
same,Potency,[2],inactive
same,Potency,[3],inactive
same,Potency,[5],inactive
same,Potency,[4],inactive
same,Potency,ICS,10 µM (active)
same,Potency,W2,1.07 µM (active)
O=C(O)C[CH2][Ge](=[O])[O][Ge](=[O])[CH2]CC(=O)O,Potency,[5],inactive
same,Potency,[4],inactive
same,Potency,DFO2036,inactive
same,Potency,DIV14,inactive
same,Potency,ICS,inactive
same,Potency,W2,inactive
CNC1CCc2cc(OC)c(OC)c(OC)c2-c2ccc(OC)c(=O)cc21 (centres undefined),Potency,[5],inactive
same,Potency,DFO2036,inactive
C=CCN1CC(C(=O)N(CCCN(C)C)C(=O)NCC)CC2c3cccc4[nH]cc(c34)CC21 (centres undefined),Potency,[5],inactive
same,Potency,DIV14,15.1 µM (active)
same,Potency,ICS,12.6 µM (active)
same,Potency,W2,6.01 µM (active)
CC#CCN1c2ccccc2[C@]23C[C@@H](C(=O)OC)N(C(=O)C4CCC4)C2=NC(C(=O)OC)=C(C(=O)OC)[C@H]13,Potency,[1],inactive
C=C1CC[C@H](O)C/C1=C/C=C1\CCC[C@]2(C)[C@@H]([C@H](C)CC[C@@H](O)C(C)(C)O)CC[C@@H]12,Potency,DIV14,13.5 µM (active)
same,Potency,ICS,10 µM (active)
same,Potency,W2,12 µM (active)
C=C1CC[C@H](O)C/C1=C/C=C1\CCC[C@]2(C)[C@@H]([C@H](C)CCCC(C)(C)O)CC[C@@H]12,Potency,ICS,7.94 µM (active)
CC[C@H]1OC(=O)[C@H](C)C(=O)[C@H](C)[C@@H](OC2O[C@H](C)C[C@H](N(C)C)[C@@H]2O)[C@@](C)(OC)C[C@@H](C)C(=O)[C@@H](C)C2N(CCCCn3cnc(-c4cccnc4)c3)C(=O)O[C@@]21C (some centres undefined),Potency,DFO2036,inactive
same,Potency,DIV14,12 µM (active)
same,Potency,ICS,10 µM (active)
CC#CCN1c2ccccc2[C@]23C[C@@H](C(=O)OC)N(S(=O)(=O)c4ccc5c(c4)OCCN5C)C2=NC(C(=O)OC)=C(C(=O)OC)[C@H]13,Potency,[1],inactive
COC(=O)C1=C(C(=O)OC)[C@@H]2Nc3ccccc3[C@@]23C[C@@H](C(=O)OC)N(S(=O)(=O)c2ccc([N+](=O)[O-])cc2)C3=N1,Potency,[1],inactive
COc1ccc(CC(C)NCC(O)c2ccc(O)c(NC=O)c2)cc1 (centres undefined),Potency,[5],inactive
C[C@]12CCC(=O)C=C1[C@@H]1C[C@H]1[C@H]1[C@@H]3[C@@H]4C[C@H]4[C@@]4(CCC(=O)O4)[C@@]3(C)CC[C@@H]12,Potency,[5],inactive
same,Potency,DFO2036,inactive
CC#CCN1c2ccccc2[C@]23C[C@@H](C(=O)OC)N(S(=O)(=O)CCCC)C2=NC(C(=O)OC)=C(C(=O)OC)[C@H]13,Potency,[1],inactive
C/C(=C(/CCOC(=O)C(C)C)SS/C(CCOC(=O)C(C)C)=C(\C)N(C=O)Cc1cnc(C)nc1N)N(C=O)Cc1cnc(C)nc1N,Potency,[5],inactive
same,Potency,DIV14,inactive
same,Potency,ICS,inactive
same,Potency,W2,inactive
COC(=O)C1[C@@H](OC)C(OC(=O)COc2ccc(OC)cc2)C[C@@H]2CN3CCc4c([nH]c5cc(OC)ccc45)[C@H]3C[C@H]12 (some centres undefined),Potency,[5],inactive
same,Potency,DIV14,7.57 µM (active)
same,Potency,ICS,5.01 µM (active)
same,Potency,W2,8.49 µM (active)
C=C1N[C@]2(C(=O)COC(C)=O)[C@@H](C[C@H]3[C@@H]4CCC5=CC(=O)C=C[C@]5(C)[C@H]4[C@@H](O)C[C@@]32C)O1,Potency,[5],inactive
same,Potency,[4],inactive
same,Potency,DIV14,inactive
same,Potency,W2,15.1 µM (active)
C=CC[C@]1(C(=O)OC)C=C[C@H](C)[C@@H](c2ccccc2)N1C(=O)C(F)(F)F,Potency,[1],inactive
same,Potency,[9],inactive
same,Potency,[10],inactive
same,Potency,[11],inactive
same,Potency,[12],inactive
CC(CCN1CCCc2nc(C)c(C)cc21)=NO[C@H](C)c1cn([C@@H]2COC[C@@H]2O)nn1,Potency,[1],inactive
same,Potency,[9],inactive
same,Potency,[10],inactive
same,Potency,[11],inactive
COC(=O)[C@@H]1[C@@H](C)N(Cc2ccccc2)C(=O)N[C@H]1c1ccccc1,Potency,[1],inactive
same,Potency,[9],inactive
same,Potency,[10],inactive
same,Potency,[11],inactive
same,Potency,[12],inactive
